The values below come from PubChem BioAssay (Tox21).

The structures appear in SMILES notation. Results filed as inconclusive are left out. A number with no mark means an inactive call. Calls follow the shape of the dose curve; as a rule, active = well fitted cell-killing curve with a large enough effect in the repeat runs; inconclusive = weak or mixed curves; inactive = no such curve, though single readings can be large or run the other way.
% is scaled to controls: 0 for no effect and ±100 for the full control effect.

The assay is described as follows: qHTS assay to identify small molecule antagonists of the androgen receptor (AR) signaling pathway - cell viability counter screen (AID 743033; also: nearly all actives have a fitted effect of over 45% in size). The note with it: AR-bla HEK293 viability, CellTiter-Glo luminescence, 16 h; series mostly up to 58.5 µM; activity change, negative = cytotoxicity: at the top concentration. On the technique in general: Quantitative high-throughput screening tests each substance at several concentrations.
As to `C=C1c2c(Cl)ccc(O)c2C(O)=C2C(=O)[C@]3(O)C(O)=C(C(N)=O)C(=O)[C@@H](N(C)C)[C@@H]3[C@@H](O)[C@H]12`, the “activity change, negative = cytotoxicity” value is -16.7% [at 27 µM]. As to `CCCCCC(O)/C=C/C=O` (stereo not given), the “activity change, negative = cytotoxicity” value is 0.398%. `CCC(c1ccccc1)c1noc(CCN(CC)CC)n1` (stereo not given): the “activity change, negative = cytotoxicity” value was -0.449%.

`CN1CCc2c(c3ccccc3n2Cc2ccccc2)C1`: the “activity change, negative = cytotoxicity” value was 1.22% [at 27 µM].

In the case of `CCCCCCCCCCCCCCCCCCOP(=O)([O-])OC1CC[N+](C)(C)CC1`, the “activity change, negative = cytotoxicity” value was -3.96% [at 27 µM].

In the case of `CC(C)CN(C[C@@H](O)[C@H](Cc1ccccc1)NC(=O)O[C@H]1CO[C@H]2OCC[C@H]21)S(=O)(=O)c1ccc(N)cc1`, the “activity change, negative = cytotoxicity” value is -20.5%.

`CCOC(=O)[C@H](CS)NCCN[C@@H](CS)C(=O)OCC`: the “activity change, negative = cytotoxicity” value is -0.196%.

`CC#CCC(C)[C@H](O)/C=C/[C@@H]1[C@H]2C/C(=C/CCCC(=O)O)C[C@H]2C[C@H]1O` (stereo not given in full): the “activity change, negative = cytotoxicity” value is -10.1%. The result for `CC(C)(C)NC(=O)[C@H]1CC[C@H]2[C@@H]3CC=C4C=C(C(=O)O)CC[C@]4(C)[C@H]3CC[C@]12C` reads 1.52%; that for `CS(=O)(=O)c1ccc(C2=C(c3ccccc3)C(=O)OC2)cc1`, -14.8%. Turning to `CC(C)(C)NCC(O)CSc1nc(-c2ccc(C(N)=O)s2)cs1` (stereo not given), the “activity change, negative = cytotoxicity” value was -0.939%. With `C#C[C@]1(O)CC[C@H]2[C@@H]3CCC4=C(CCC(=O)C4)[C@H]3CC[C@@]21C` the figure was 11.3% [at 27 µM]; with `CCCCCCCCCCCCCCCCCC[N+](C)(C)CCC[Si](OC)(OC)OC`, 0.808%.

`CCC(=O)OCC(=O)[C@@]1(OC(=O)CC)[C@H](C)C[C@H]2[C@H]3[C@H]([C@@H](O)C[C@@]21C)[C@@]1(C)C=CC(=O)C=C1C[C@H]3Cl`: the “activity change, negative = cytotoxicity” value is -7.52% [at 27 µM]. As for `CC(C)NCC(O)COc1ccccc1-n1cccc1` (stereo not given), the “activity change, negative = cytotoxicity” value is 1.85%.
